Results published in PubChem BioAssay (Tox21).
Records with an inconclusive call do not appear. Activity calls are given as the source filed them. Unless noted, calls follow the shape of the dose curve; as a rule, active = well fitted curve in the direction sought with a large enough effect in the repeat runs; inconclusive = weak or mixed curves; inactive = no such curve, though single readings can be large; an effect the other way counts as inactive or inconclusive.

Columns and labels:
[1] = target: Thyrotropin receptor (Homo sapiens) (UniProt P16473); assay: qHTS assay to identify small molecule antagonists of the thyroid stimulating hormone receptor (TSHR) signaling pathway (AID 1259385; calls by dose curve; also: nearly all actives have a fitted effect of over 20% in size)
Sequence of Thyrotropin receptor (Homo sapiens) (P16473 whole entry, looked up): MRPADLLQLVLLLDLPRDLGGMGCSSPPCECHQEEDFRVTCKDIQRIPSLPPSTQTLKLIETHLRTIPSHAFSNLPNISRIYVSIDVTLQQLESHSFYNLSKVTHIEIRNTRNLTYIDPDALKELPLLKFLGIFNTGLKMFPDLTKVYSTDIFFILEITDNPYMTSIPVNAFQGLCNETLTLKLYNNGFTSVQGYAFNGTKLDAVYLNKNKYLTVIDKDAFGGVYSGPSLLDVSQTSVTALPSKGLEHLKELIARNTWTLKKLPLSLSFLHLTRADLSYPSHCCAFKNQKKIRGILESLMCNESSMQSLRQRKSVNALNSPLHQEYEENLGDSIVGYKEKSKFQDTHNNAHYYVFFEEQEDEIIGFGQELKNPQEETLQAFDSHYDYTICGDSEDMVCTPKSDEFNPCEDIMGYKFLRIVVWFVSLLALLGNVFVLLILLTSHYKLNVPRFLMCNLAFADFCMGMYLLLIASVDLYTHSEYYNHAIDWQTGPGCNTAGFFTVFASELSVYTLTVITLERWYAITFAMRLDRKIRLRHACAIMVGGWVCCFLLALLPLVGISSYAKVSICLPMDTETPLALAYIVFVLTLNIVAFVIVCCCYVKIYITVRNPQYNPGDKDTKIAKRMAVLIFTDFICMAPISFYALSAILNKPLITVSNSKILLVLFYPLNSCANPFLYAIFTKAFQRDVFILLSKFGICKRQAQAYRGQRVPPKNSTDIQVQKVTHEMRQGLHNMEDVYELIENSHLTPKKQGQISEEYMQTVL
Outline: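 Antagonist mode: compound-treated TSHR-expressing HEK293 cells were stimulated with 1.5 ng/mL TSH (final) in presence of Ro20-1724 for 30 min at RT. HTRF cAMP detection after 1 h; each compound tested at 15 concentrations, triplicate.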

[2] = qHTS assay to identify small molecule agonists of the estrogen receptor alpha (ER-alpha) signaling pathway in the presence of an antagonist - cell viability counter screen (AID 1259386);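 also: series mostly up to about 92 µM; cells exposed to compounds for 22 h at 37 °C before the viability read; nearly all actives have a fitted effect of over 30% in size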
Outline: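 ICI-182,780 at 10.0nM final accompanies the compound titration (15 concentrations, 22hr, 37C) on VM7Luc4E2 cells. The CellTiter-Fluor fluorescence readout runs in the same wells as the luciferase assay.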

[3] = target: Progesterone receptor (Homo sapiens) (UniProt P06401); assay: qHTS assay to identify small molecule agonists of the progesterone receptor (PR) signaling pathway (AID 1346784; calls by dose curve; also: nearly all actives have a fitted effect of over 30% in size)
Sequence of Progesterone receptor (Homo sapiens) (P06401 whole entry, looked up): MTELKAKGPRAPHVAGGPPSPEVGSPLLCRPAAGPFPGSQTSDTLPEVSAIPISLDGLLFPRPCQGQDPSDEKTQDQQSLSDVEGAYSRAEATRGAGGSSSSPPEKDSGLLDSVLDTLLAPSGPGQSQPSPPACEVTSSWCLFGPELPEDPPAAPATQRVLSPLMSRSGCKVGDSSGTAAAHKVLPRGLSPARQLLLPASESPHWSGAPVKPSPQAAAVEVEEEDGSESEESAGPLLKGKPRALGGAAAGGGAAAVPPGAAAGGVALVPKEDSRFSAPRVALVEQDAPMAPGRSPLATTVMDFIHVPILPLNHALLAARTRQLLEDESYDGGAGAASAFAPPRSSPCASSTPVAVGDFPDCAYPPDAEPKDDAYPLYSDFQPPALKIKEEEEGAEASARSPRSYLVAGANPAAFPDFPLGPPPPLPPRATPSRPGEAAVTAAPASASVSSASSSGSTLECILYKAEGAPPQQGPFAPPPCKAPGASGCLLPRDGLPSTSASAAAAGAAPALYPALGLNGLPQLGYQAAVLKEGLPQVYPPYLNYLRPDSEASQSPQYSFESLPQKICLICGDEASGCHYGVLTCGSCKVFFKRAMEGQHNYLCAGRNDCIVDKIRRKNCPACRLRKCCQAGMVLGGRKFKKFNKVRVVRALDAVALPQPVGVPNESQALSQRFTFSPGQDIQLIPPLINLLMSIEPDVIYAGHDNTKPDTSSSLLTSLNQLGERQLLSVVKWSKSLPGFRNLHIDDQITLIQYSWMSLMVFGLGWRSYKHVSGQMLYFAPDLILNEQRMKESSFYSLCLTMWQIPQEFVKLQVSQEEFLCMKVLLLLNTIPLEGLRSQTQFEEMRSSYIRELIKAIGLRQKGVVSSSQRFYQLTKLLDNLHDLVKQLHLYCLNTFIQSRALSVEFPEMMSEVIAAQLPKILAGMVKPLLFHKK
Outline: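 Using charcoal-stripped serum (2%) to limit endogenous steroids, PR-UAS-bla HEK 293T cells received compounds for 16 hr at 37C after 6 hr plating; beta-lactamase FRET fluorescence was recorded following 2 hr substrate loading at room temperature.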

[4] = target: Progesterone receptor (Homo sapiens) (UniProt P06401); assay: qHTS assay to identify small molecule antagonists of the progesterone receptor (PR) signaling pathway (AID 1346795; active = well fitted inhibition curve with a large enough effect in the signal ratio in the repeat runs, not every such curve was filed as active; the % refers to the signal ratio)
Outline: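 Inhibition of R5020-induced (1 nM final) beta-lactamase reporter signal in PR-UAS-bla HEK293T cells was scored by FRET fluorescence after overnight (16 hr) compound treatment.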

[5] = qHTS assay to identify small molecule antagonists of the progesterone receptor (PR) signaling pathway - cell viability counter screen (AID 1346798); also: series mostly up to about 92 µM; nearly all actives have a fitted effect of over 50% in size
Outline: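 ATP content as viability readout: CellTiter-Glo luminescence, 30 min room temperature, in PR-UAS-bla HEK293T cells after 16 hr compound/R5020 treatment at 37C and 5% CO2.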

[6] = qHTS assay to identify small molecule agonists of the progesterone receptor (PR) signaling pathway - cell viability counter screen (AID 1346799; calls by dose curve; also: nearly all actives have a fitted effect of over 45% in size)
Outline: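 Cytotoxicity in PR-bla HEK293T cells: 16 h compound, 37C; CellTiter-Glo added post-FRET read; luminescence after 30 min RT.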

[7] = qHTS assay to identify small molecule antagonists of the TGF-beta/Smad signaling pathway - cell viability counter screen (AID 1346824); also: nearly all actives have a fitted effect of over 50% in size
Outline: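 Cytotoxicity counter-screen run in the same wells as the beta-lactamase Smad reporter read: CellTiter-Glo luminescence after 30 min at room temperature. HEK 293T SBE-bla cells had 5 hr compound exposure at 37 C with TGF-beta1 (0.25 ng/mL stock).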

[8] = qHTS assay to identify small molecule agonists of the TGF-beta/Smad signaling pathway - cell viability counter screen (AID 1346829); also: top concentration of the series differs between compounds; nearly all actives have a fitted effect of over 45% in size
Outline: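 HEK 293T SBE-bla line, 5 hr compound exposure at 37 C, multiplexed CellTiter-Glo viability read by luminescence.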

[9] = qHTS assay to identify small molecule agonists of the TGF-beta/Smad signaling pathway (AID 1346859; active = well fitted activation curve with a large enough effect in the signal ratio in the repeat runs, not every such curve was filed as active; the % refers to the signal ratio; also: series mostly up to about 77 µM)
Outline: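 Stable Smad binding element-beta-lactamase HEK 293T cells; 5 hr compound exposure at 37 C under 5% CO2; 2 hr room-temperature substrate step; fluorescence excited at 405 nm, collected at 460 nm and 530 nm.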

[10] = target: Thyrotropin-releasing hormone receptor (Homo sapiens) (UniProt P34981); assay: qHTS assay to identify small molecule antagonists of the thyrotropin-releasing hormone receptor (TRHR) signaling pathway (AID 1346877; active = well fitted inhibition curve with a large enough effect in the repeat runs, not every such curve was filed as active; also: series mostly up to about 51 µM)
Sequence of Thyrotropin-releasing hormone receptor (Homo sapiens) (P34981 whole entry, looked up): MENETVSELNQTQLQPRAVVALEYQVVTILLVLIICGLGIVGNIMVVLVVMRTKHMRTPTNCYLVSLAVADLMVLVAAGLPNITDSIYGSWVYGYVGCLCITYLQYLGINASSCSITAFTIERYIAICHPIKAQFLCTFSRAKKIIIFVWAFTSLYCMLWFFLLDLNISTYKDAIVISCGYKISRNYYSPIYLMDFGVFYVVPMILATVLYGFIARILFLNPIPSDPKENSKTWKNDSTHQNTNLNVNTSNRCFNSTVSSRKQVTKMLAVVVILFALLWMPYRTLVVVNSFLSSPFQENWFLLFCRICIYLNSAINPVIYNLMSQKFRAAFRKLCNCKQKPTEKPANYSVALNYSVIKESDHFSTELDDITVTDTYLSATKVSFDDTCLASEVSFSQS
Outline: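 Screening used HEK293 cells engineered with TRHR, with a brief 5 min room-temperature compound exposure preceding addition of TRH to 1 nM. The read-out was kinetic calcium-dye fluorescence, concentration-response from 15 doses in triplicate.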

[11] = target: Thyrotropin-releasing hormone receptor (Homo sapiens) (UniProt P34981); assay: qHTS assay to identify small molecule agonists of the thyrotropin-releasing hormone receptor (TRHR) signaling pathway (AID 1346891; calls by dose curve;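 also: HEK293 cells expressing TRHR with calcium dye readout; series mostly up to about 58 µM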)
Outline: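 In 1536-format, 1500 TRHR-Hek293 cells per well grew 18 h, took up calcium dye for 2 h at 37 °C, received compound, and were read kinetically; 15-point titrations, triplicates.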

[12] = Human pregnane X receptor (PXR) small molecule agonists, qHTS cell viability counter screen (AID 1346977); also: nearly all actives have a fitted effect of over 50% in size
Outline: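 Readout is CellTiter-Fluor fluorescence from PXR-Luc HepG2 cells. Plated cells rested 5hr, then were treated with compounds for 24hr at 37C and 5% CO2, with reagent present during the last hour.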

[13] = Caspase-3/7 induction in HepG2 cells by small molecules, qHTS assay (AID 1346978); also: nearly all actives have a fitted effect of over 15% in size
Outline: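 Caspase-3/7 induction was measured by Caspase-Glo 3/7 luminescence (30 min, room temperature) after a 17 hr compound exposure of wild-type HepG2 cells seeded at 2,000 per well and pre-incubated 5 hr.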

[14] = Caspase-3/7 induction in CHO-K1 cells by small molecules, qHTS cell viability counter screen (AID 1346979); also: nearly all actives have a fitted effect of over 35% in size
Outline: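 To flag cytotoxic compounds, treated CHO-K1 wild-type cells were given CellTiter-Fluor at 16hr and read fluorescently after 1hr at 37C; the caspase-3/7 luminescence was measured in these same wells.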

[15] = Caspase-3/7 induction in CHO-K1 cells by small molecules, qHTS assay (AID 1346980); also: nearly all actives have a fitted effect of over 15% in size
Outline: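 Luminescent Caspase-Glo 3/7 read (30min, room temperature) quantified apoptosis induction. Cells were wild-type CHO-K1, treated with compound for 17hr at 37 C and 5% CO2.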

[16] = Caspase-3/7 induction in HepG2 cells by small molecules, qHTS cell viability counter screen (AID 1346981); also: series mostly up to about 92 µM; nearly all actives have a fitted effect of over 30% in size
Outline: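 Multiplexed with the caspase-3/7 assay: HepG2 cells, 16 hr compound treatment, CellTiter-Fluor viability detection by fluorescence.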

[17] = target: Nuclear receptor subfamily 1 group I member 2 (Homo sapiens) (UniProt O75469); assay: Human pregnane X receptor (PXR) small molecule agonists, qHTS assay (AID 1346982); also: nearly all actives have a fitted effect of over 35% in size; also: potency is read from the fitted curve at half-maximal effect
Sequence of Nuclear receptor subfamily 1 group I member 2 (Homo sapiens) (O75469 whole entry, looked up): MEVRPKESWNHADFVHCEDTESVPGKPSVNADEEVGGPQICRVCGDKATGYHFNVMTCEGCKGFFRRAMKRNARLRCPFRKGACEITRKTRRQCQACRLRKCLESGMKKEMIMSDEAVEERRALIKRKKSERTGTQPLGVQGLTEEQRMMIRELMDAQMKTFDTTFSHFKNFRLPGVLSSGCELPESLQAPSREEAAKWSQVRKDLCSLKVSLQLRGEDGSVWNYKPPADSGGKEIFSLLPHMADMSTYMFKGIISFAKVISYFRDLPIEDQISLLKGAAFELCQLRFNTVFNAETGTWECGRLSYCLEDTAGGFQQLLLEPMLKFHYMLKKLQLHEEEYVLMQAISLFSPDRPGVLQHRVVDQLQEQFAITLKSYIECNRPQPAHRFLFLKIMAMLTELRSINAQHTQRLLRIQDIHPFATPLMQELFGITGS
Outline: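 We seeded PXR-Luc HepG2 cells in assay medium containing 5% charcoal-stripped FBS, added compounds 5 hr later, incubated 24 hr, and read luminescence with ONE-Glo reagent.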

[18] = target: Nuclear receptor subfamily 1 group I member 2 (Rattus norvegicus) (UniProt Q9R1A7); assay: Rat pregnane X receptor (rPXR) activation by small molecules, qHTS assay (AID 1346983); conditions: rPXR luciferase reporter cells, One-Glo luminescence, 24 h; active compounds read high; also: nearly all actives have a fitted effect of over 20% in size
Sequence of Nuclear receptor subfamily 1 group I member 2 (Rattus norvegicus) (Q9R1A7 whole entry, looked up): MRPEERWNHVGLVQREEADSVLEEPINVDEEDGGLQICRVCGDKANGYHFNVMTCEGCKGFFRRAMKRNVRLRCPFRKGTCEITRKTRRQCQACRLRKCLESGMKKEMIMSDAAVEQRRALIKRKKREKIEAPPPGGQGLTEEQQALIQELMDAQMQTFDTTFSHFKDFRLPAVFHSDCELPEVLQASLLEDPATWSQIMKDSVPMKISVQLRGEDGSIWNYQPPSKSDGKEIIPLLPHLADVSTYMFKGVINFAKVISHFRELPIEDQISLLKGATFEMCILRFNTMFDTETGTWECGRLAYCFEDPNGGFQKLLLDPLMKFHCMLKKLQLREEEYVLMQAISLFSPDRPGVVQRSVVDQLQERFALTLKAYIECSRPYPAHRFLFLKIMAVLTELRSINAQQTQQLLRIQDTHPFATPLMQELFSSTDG
Outline: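 Luminescent readout (One-Glo luciferase, 30 min room temperature) followed 24 hr compound treatment at 37 C of rPXR cells plated 2,000 per well and preincubated 5hr; qHTS format with compounds delivered in DMSO.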

[19] = target: Nuclear receptor subfamily 1 group I member 2 (Homo sapiens) (UniProt O75469); assay: CYP3A4 induction through human pregnane X receptor (PXR) by small molecules, qHTS assay (AID 1346984); also: nearly all actives have a fitted effect of over 40% in size
Outline: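 qHTS, concentration-response format: HepG2 DPX-2 line, PXR/CYP3A4-luc. Exposure 24 h, 37C. Substrate Luciferin-IPA 3uM final, 3 h. Detection One-Glo, 30 min RT.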

[20] = target: Nuclear receptor subfamily 1 group I member 2 (Homo sapiens) (UniProt O75469); assay: Human pregnane X receptor (PXR) activation by small molecules, qHTS assay (AID 1346985); also: nearly all actives have a fitted effect of over 40% in size
Outline: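 DPX-2 cells (HepG2 co-transfected with a PXR response element and a CYP3A4-promoter luciferase construct) were seeded at 2,000 per well, rested 5 hr at 37C, then exposed to DMSO-dissolved compounds for 24 hr. Activation was read as luciferase luminescence.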
% is scaled to controls: 0 for no effect and ±100 for the full control effect.

COP(=O)(OC)OC(c1ccc(Cl)cc1)P(=O)(OC)OC (stereo not drawn)
inactive: outcome [1] | Potency [2] | Potency [3] | Potency [4] | Potency [5] | Potency [6] | outcome [7] | outcome [8] | outcome [9] | outcome [10] | outcome [11] | Potency [12] | Potency [13] | Potency [14] | outcome [15] | Potency [16] | Potency [17] | max activation [18] 4.37% | Potency [19] | Potency [20]

CC(C)C(=O)OCc1cccc(OC(=O)[C@@H]2N3C(=O)[C@@H](NC(=O)Cc4ccccc4)[C@H]3SC2(C)C)c1
inactive: outcome [1] | Potency [2] | Potency [3] | Potency [4] | Potency [5] | Potency [6] | outcome [7] | outcome [8] | outcome [9] | outcome [10] | outcome [11] | Potency [12] | Potency [13] | Potency [14] | outcome [15] | Potency [16] | Potency [17]

Cc1ccccc1N=O
inactive: outcome [1] | Potency [2] | Potency [3] | Potency [4] | Potency [5] | Potency [6] | outcome [7] | outcome [8] | outcome [9] | outcome [10] | outcome [11] | Potency [14] | Potency [16] | Potency [17]

CN=C(NC#N)Nc1ccc(C2=NNC(=O)CC2C)cc1 (stereo not drawn)
inactive: outcome [1] | Potency [2] | Potency [3] | Potency [4] | Potency [5] | Potency [6] | outcome [7] | outcome [8] | outcome [9] | Potency [12] | Potency [13] | Potency [14] | Potency [16] | Potency [17]

O=C1c2ccccc2C(=O)c2cc(S(=O)(=O)O)ccc21
inactive: outcome [1] | Potency [2] | Potency [3] | Potency [4] | Potency [5] | Potency [6] | outcome [7] | outcome [8] | outcome [9] | outcome [10] | outcome [11] | Potency [13] | Potency [14] | outcome [15] | Potency [16]
active: Potency [17] 48.7 µM

CC(C)CCCC(C)(C)O
inactive: outcome [1] | Potency [2] | Potency [3] | Potency [4] | Potency [5] | Potency [6] | outcome [7] | outcome [8] | outcome [9] | Potency [12] | Potency [13] | Potency [14] | outcome [15] | Potency [16] | Potency [17]

Oc1cn2c(n1)Nc1ccc(Cl)c(Cl)c1C2
inactive: activity change, negative = inhibition [1] -0.393% [at 19 µM] | activity change, negative = cytotoxicity [2] 5.64% [at 19 µM] | activation [3] -0.586% [at 19 µM] | activity change, negative = inhibition [4] 2.35% [at 18.9 µM] | activity change, negative = cytotoxicity [5] 6.36% [at 18.9 µM] | activity change, negative = cytotoxicity [6] 10.9% [at 19 µM] | viability change, negative = cytotoxic [7] 8.57% [at 15.8 µM] | activity change, negative = cytotoxicity [8] -0.153% [at 15.8 µM] | activation [9] -0.288% [at 15.8 µM] | activity change, negative = cytotoxicity [12] -3.42% [at 19 µM] | caspase activation [13] 0.135% [at 19 µM] | activity change, negative = cytotoxicity [14] -2.03% [at 19 µM] | caspase-3/7 activation [15] -0.902% [at 19 µM] | activity change, negative = cytotoxicity [16] 6.29% [at 19 µM] | max activation [18] 0.479% | Potency [19] | Potency [20]
